# Lassa entry inh – qHTS for Inhibitors of binding or entry into cells for Lassa Virus; Lassa virus pseudotype entry inhibition, cell reporter; Potency, µM (series often up to 37.9 µM), for inactives: top-dose activity change, negative = inhibition, actives largely listed as inhibitors; 300,000 compounds, 1.2% hits; calls by dose curve; tested in HEK293 cells; note: potency is the fitted concentration of half-maximal effect; % is set by controls: 0 for no effect and ±100 for the full control effect; nearly all actives have a fitted effect of over 50% in size
# CHX counter – Cycloheximide Counterscreen for Small Molecule Inhibitors of Shiga Toxin. cell reporter, cycloheximide protein synthesis inhibition counterscreen. max response, %. 300,000 compounds, 12% hits. AID 2314, 2010; in the data active = max response mostly above about 13%, no sharp cut-off; inactive = mostly below about 14%; note: read at 38.3 µM for the half of the compounds with a filed dose; 0% is about no effect
# MARV entry inh – qHTS for inhibitors of binding or entry into cells for Marburg Virus. Marburg virus pseudotyped entry inhibition, cell reporter. Potency, µM (top dose mostly 37.8 µM), for inactives: at the top dose activity change, negative = inhibition, usual class: inhibitors. AID 540276, 2011. 300,000 compounds, 1.8% hits; calls by dose curve; tested in HEK293 cells; note: potency is the fitted concentration of half-maximal effect; % is set by controls: 0 for no effect and ±100 for the full control effect
# FMDV inh – High Throughput Screening for Foot and Mouth Disease Virus Antivirals; 410,000 compounds, 1.2% hits; FMDV antiviral cell-based qHTS; Potency, µM (doses to about 57.9 µM), inactives show at the top dose activity change, negative = inhibition, actives largely listed as inhibitors; calls by dose curve; tested in HEK293T cells; note: read-out not given here; potency is the fitted concentration of half-maximal effect; % is set by controls: 0 for no effect and ±100 for the full control effect; nearly all actives have a fitted effect of over 45% in size
# HCV inhibitor – qHTS Assay for Inhibitors of Hepatitis C Virus (HCV); Huh7.5.1 HCVcc-Cre infection, luciferase reporter, 44 h; Potency, µM (titrated, usually from 41.8 µM), without a hit: at the highest dose activity change, negative = inhibition, hits mostly inhibitors; 340,000 compounds, 3.4% hits; AID 651820, 2012; active = well fitted inhibition curve with a large enough effect; inconclusive = small, poorly fitted or top-dose-only effect, or another doubt; inactive = no such curve, though single readings can be large or run the other way; note: potency is the fitted concentration of half-maximal effect; % is set by controls: 0 for no effect and ±100 for the full control effect
#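 Compounds are dispensed onto cells plated 4 h earlier at 1,000 per well, with HCVcc-Cre virus (about 0.5 moi) added next. Following 44 h of culture, luminescent signal is measured for 15 sec after 15 min with substrate at room temperature.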
# Shiga toxin inh – A qHTS for Small Molecule Inhibitors of Shiga Toxin; Vero cells, Shiga toxin protein synthesis inhibition reporter; inhibition, % at 38.7 µM; 290,000 compounds, 9.2% hits; AID 2315, 2010; in the data active = inhibition mostly above about 28%, no sharp cut-off; inactive = mostly below about 43%; note: 0% is about no effect
# Numbers without * were called inactive; i = inactive; ? = inconclusive; . = no result given; [ ] = another dose, or the depositor's remark. Only some compounds are listed: those with a hit (about 13% of all), similar ones and a draw of the others.
SMILES,Lassa entry inh,CHX counter,MARV entry inh,FMDV inh,HCV inhibitor,Shiga toxin inh
Cc1cc(C)c2sc(N(CCCN(C)C)C(=O)c3ccc(Br)s3)nc2c1,.,-3,.,?,13µM*,-12
O=C(O)CSc1nnc(C2COc3ccccc3O2)n1-c1ccccc1 (centres undefined),-1%,0,4%,10%,14%,-9
COc1ccc(-c2nnn(CC(=O)c3ccccc3)n2)cc1OC,-6%,4,9%,.,-29%,-4
N#C/C(=C\C=C\c1ccccc1)C(=O)Nc1ccccc1,-1%,15*,-20%,2%,-15%,13
Cc1ccc(/C=C2\SC(=S)N(CCCC(=O)Nc3ccccn3)C2=O)cc1,2.2µM*,-5,?,?,?,-27
CCCC(=O)Nc1ccc(NC(=O)c2ccco2)cn1,12%,18*,-6%,51%,-25%,27*
Cc1onc(-c2ccccc2)c1CNC(=O)C1COc2ccccc2O1 (centres undefined),-5%,0,28%[14.2 µM],-23%,2%,-14
O=C(c1ccccc1)n1ccn(-c2ccccc2)c1=S,16%,6,2%,-2%,?,19
CCOC(=O)/C=C1\CC(C(=O)OCC)Oc2ccccc21 (centres undefined),.,16,.,-7%,?,i
CC(=O)N(CC(C)C(=O)O)c1c(I)cc(I)c(N)c1I (centres undefined),.,.,.,-13%,-1%,.
CC(=O)Oc1c(C)cc(Cl)cc1C(=O)Nc1ccc([N+](=O)[O-])cc1Cl,3.7µM*,74*,1.5µM*,-19%,?,128*
CCN(CC)S(=O)(=O)c1ccc(N=Nc2c(C)[nH]n(C(N)=S)c2=O)cc1,12%,40*,?,29%,5%,73*
Fc1ccc(-c2nc(-c3cccs3)no2)cc1,.,44*,.,-12%,10%,127*
Cc1cc(NC(=O)c2ccc([N+](=O)[O-])cc2Cl)no1,.,43*,.,40%,4%,70*
CCOc1cc(/C=N/NC(=O)Nc2ccccc2)ccc1O,?,37*,?,67%,?,72*
CCCc1cc(=O)oc2c3c(cc(OCC(=O)N[C@@H](C)C(=O)O)c12)OC(C)(C)CC3,7%,-2,-8%,-8%,20%,1
Nc1nnc(SCC(=O)NNC(=O)c2ccc([N+](=O)[O-])cc2)s1,.,.,.,-10%,7%,.
CC1=CC(C)(C)Nc2ccc(OC(=O)c3cccnc3)cc21,?,27*,?,28µM*,?,94*
CCN(C(=O)CSc1nnc(Nc2ccccc2C)s1)C1CCS(=O)(=O)C1 (centres undefined),17%,-1,?,-20%,31%,-5
Cc1cc(NC(=O)c2ccco2)ncc1NC(=O)CCc1ccccc1,-2%,28*,-1%[46.1 µM],16%,6%,33
CC(=NNC(=O)c1ccccc1N)c1ccccc1O,.,.,.,-13%,.,.
CCCCc1nnc(SC(C)C(=O)Nc2nccs2)n1C (centres undefined),?,-3,5%,-7%,-22%,-5
Cc1nc2ccccc2c(=O)n1/N=C/c1ccncc1,6%,-1,-5%,35%,19%,-2
N#C/C(=C\c1ccccn1)c1nc2ccccc2s1,-13%,35*,?,28%,14%,57*
CCc1ccccc1NC(=O)c1ccoc1C,-2%,-4,?,12%,6%,0
SMILES,Lassa entry inh,CHX counter,MARV entry inh,FMDV inh,HCV inhibitor,Shiga toxin inh
CCOc1ccc(C(=O)Nc2cc(NC(=O)c3ccc(OCC)c(Cl)c3)cc(C(=O)O)c2)cc1Cl,-5%[46.1 µM],-3,9%[46.1 µM],-4%,3%,-3
C(=N\Nc1cc(N2CCCCC2)ncn1)/c1ccco1,.,28*,.,53%,-2%,38*
CC(=O)c1ccccc1OCCOc1ncnc2sccc12,?,16*,26%[46.1 µM],16%,9%,36*
C=CCc1cccc2cc(-c3nc4ccc(C(=O)O)cc4[nH]3)c(=O)oc12,1%[46.1 µM],.,.,16µM*,.,.
O=C(O)c1ccc(N/N=C2/CCSc3ccc(F)cc32)cc1,-11%[46.1 µM],38*,18%[46.1 µM],?,18%,34
CCOc1cc(/C=N/NC(=O)c2cc(C)n(-c3ccc(F)cc3)c2C)ccc1O,.,22*,.,-29%,?,87*
CC(C)c1ccc(COC(=O)CN2C(=O)NC3(CCCCC3C)C2=O)cc1 (centres undefined),?,.,?,0%,14µM*,.
O=C1C(Cl)=C(Nc2ccccc2O)C(=O)N1c1ccccc1,1%,45*,8%,0%,3%,67*
Cc1ccc(-c2cc(C(=O)NC3CCCCC3)no2)cc1,8%[46.1 µM],20*,?,42%,8%,17
COc1cc(C(=O)N2CC(C)OC(C)C2)c([N+](=O)[O-])cc1OC (centres undefined),-23%,7,-1%,0%,4%,-7
Cc1ccc(CC(=O)c2ccc(Cl)cc2)cc1,3%[46.1 µM],47*,?,37%,3%,68*
CC1CC(C)CN(C(=O)c2cc3cc(Br)cc(Br)c3o2)C1 (centres undefined),?,31*,?,6%,-15%,41*
Cc1nc(NC(C)c2ccccc2)sc1C(=O)Nc1ccccc1 (centres undefined),?,5,-33%,0%,-13%,11
CC(=NCc1ccc2c(c1)OCO2)c1c(O)n(-c2ccccc2)c(=O)[nH]c1=O,?,1,15%,-22%,-25%,17
COCCCN1C(=O)c2ccc(C(=O)NCc3ccccn3)cc2C1=O,5%[46.1 µM],-4,-7%[46.1 µM],-2%,-1%,-4
CC(=O)N(C)c1ccc(N=Nc2c(C)[nH]n(C(N)=S)c2=O)cc1,?,39*,-30%,3%,12%,49*
OCCN(C=NC1=NN(c2cccc(C(F)(F)F)c2)CC1)CCO,6%,-2,9%,21%,-21%,-13
Cc1occc1C(=O)N/N=C/C1=C(N2CCOCC2)C(=C\c2ccc(Cl)cc2)/CC1,.,24*,-7%,-9%,?,13
O=C(C1=C[C@@H](c2coc3ccccc3c2=O)C[C@@H](OCCCCO)O1)N1CCOCC1,.,7,.,-4%,4%,13
Cc1cc(/C=C2/NC(=O)N(c3ccccc3)C2=O)c(C)n1C(C)C,?,40*,?,9%,-18%,41*
CCCc1ccc(OCc2ccc(C(=O)N/N=C/c3cccnc3)o2)cc1,.,68*,.,-2%,-18%,110*
Cc1cc(C)cc(Nc2cc(C(=O)NC3CCC(C)CC3)c3ccccc3n2)c1 (centres undefined),0%[46.1 µM],.,?,37%,.,.
CC1(C)C(=O)Nc2ccccc2N1C(=O)COc1ccc(S(=O)(=O)N2CCOCC2)cc1Cl,3%,-3,20%,-24%,18%,-16
COc1ccc2c(OC)cc(-c3ccccc3)nc2c1,0%,-1,-12%,-12%,10µM*,12
O=C(c1cc(-c2ccc(Cl)c(Cl)c2)on1)N1CCN(c2ccccc2)CC1,-6%,3,21%,63%,12%,34
CC1CCCCN1C(=O)Cn1cnc2cc([N+](=O)[O-])ccc2c1=O (centres undefined),13%,4,?,-15%,20%,18
COc1ccc(NC(=O)COc2cc(O)c3c(c2)OC(C)(C)CC3=O)cc1,.,-1,.,0%,2.8µM*,-1
